Where “and” joins values, the source holds several entries; their conditions need not be identical. Equal values may be shown once. The panel holds about 83,000 compounds, 20% with a hit somewhere; the sample as a whole holds those more often.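 Assay: single dose, 48 h. Readout: percent growth (0 = no net growth; negative = cell death). Active: <10.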 Calls of active or inactive are those of the source.
Legend:
Assay in all cases: NCI-60 one-dose screen, 48 h (100 = growth as untreated, 0 = no growth, -100 = all killed)
SN12C renal = tested on: SN12C renal
UO-31 renal = tested on: UO-31 renal
TK-10 renal = tested on: TK-10 renal
ACHN renal = tested on: ACHN renal
CAKI-1 renal = tested on: CAKI-1 renal
A498 renal = tested on: A498 renal
CCRF-CEM leukemia = tested on: CCRF-CEM leukemia
MOLT-4 leukemia = tested on: MOLT-4 leukemia
SR leukemia = tested on: SR leukemia
RPMI-8226 leukemia = tested on: RPMI-8226 leukemia
OVCAR-8 ovarian = tested on: OVCAR-8 ovarian
OVCAR-5 ovarian = tested on: OVCAR-5 ovarian
OVCAR-4 ovarian = tested on: OVCAR-4 ovarian
IGROV1 ovarian = tested on: IGROV1 ovarian
HS 578T breast = tested on: HS 578T breast
NCI/ADR-RES ovarian = tested on: NCI/ADR-RES ovarian
T-47D breast = tested on: T-47D breast
BT-549 breast = tested on: BT-549 breast
MDA-MB-435 melanoma = tested on: MDA-MB-435 melanoma
SW-620 colon = tested on: SW-620 colon

Measured: growth

O=c1[nH]cc(F)c(=O)[nH]1
inactive: SN12C renal; 10 µM 57% and 73% | SN12C renal; 25 µM 54% | SN12C renal; 50 µM 46.3% | UO-31 renal; 10 µM 29.3% and 41.7% | UO-31 renal; 25 µM 41.3% | UO-31 renal; 50 µM 38.2% | TK-10 renal; 10 µM 71.2% | TK-10 renal; 25 µM 66.9% | ACHN renal; 10 µM 39.8% and 60.1% | ACHN renal; 25 µM 39.3% | ACHN renal; 50 µM 36.9% | CAKI-1 renal; 10 µM 28.5% and 63.3% | CAKI-1 renal; 25 µM 39.4% | CAKI-1 renal; 50 µM 43.2% | A498 renal; 10 µM 40.1% | A498 renal; 50 µM 52.6% | CCRF-CEM leukemia; 10 µM 56.3% and 65.9% | CCRF-CEM leukemia; 25 µM 57.1% | CCRF-CEM leukemia; 50 µM 50% | MOLT-4 leukemia; 10 µM 57.5% and 74.9% | MOLT-4 leukemia; 25 µM 43.1% | MOLT-4 leukemia; 50 µM 37.6% | SR leukemia; 10 µM 27.6% and 37.4% | SR leukemia; 25 µM 24.8% | SR leukemia; 50 µM 31.6% | RPMI-8226 leukemia; 10 µM 39.4% and 59.5% | RPMI-8226 leukemia; 25 µM 41.4% | OVCAR-8 ovarian; 10 µM 53.1% | OVCAR-8 ovarian; 50 µM 46.7% | OVCAR-5 ovarian; 10 µM 82.1% and 70.7% | OVCAR-5 ovarian; 25 µM 44.3% | OVCAR-5 ovarian; 50 µM 73% | OVCAR-4 ovarian; 10 µM 72.6% and 107% | OVCAR-4 ovarian; 25 µM 59.4% | OVCAR-4 ovarian; 50 µM 68.5% | IGROV1 ovarian; 10 µM 54.3% and 44.1% | IGROV1 ovarian; 25 µM 51.2% | IGROV1 ovarian; 50 µM 46.2% | HS 578T breast; 10 µM 99% | HS 578T breast; 50 µM 58.8% | NCI/ADR-RES ovarian; 10 µM 67.2% and 63.5% | NCI/ADR-RES ovarian; 25 µM 47.6% | NCI/ADR-RES ovarian; 50 µM 56.5% | T-47D breast; 10 µM 64.4% and 52.8% | T-47D breast; 25 µM 56.7% | BT-549 breast; 10 µM 57.2% and 54.6% | BT-549 breast; 25 µM 37.8% | BT-549 breast; 50 µM 60.6% | MDA-MB-435 melanoma; 10 µM 42.3% and 50.9% | MDA-MB-435 melanoma; 25 µM 36.6% | MDA-MB-435 melanoma; 50 µM 42.2% | SW-620 colon; 10 µM 60.1% and 77.8% | SW-620 colon; 25 µM 50.1% | SW-620 colon; 50 µM 43.4%
active: A498 renal; 25 µM -16.3% | HS 578T breast; 25 µM -10.8%

Cc1cc(NCCCN(C)C)c2ccc3c(ccc4c(NCCCN(C)C)cc(C)nc43)c2n1
active: SN12C renal; 10 µM -49.6% | UO-31 renal; 10 µM -54.7% | TK-10 renal; 10 µM -42.2% | ACHN renal; 10 µM -75.2% | CAKI-1 renal; 10 µM -41.7% | A498 renal; 10 µM -87.6% | CCRF-CEM leukemia; 10 µM -28.7% | MOLT-4 leukemia; 10 µM -24.3% | RPMI-8226 leukemia; 10 µM -11.3% | OVCAR-8 ovarian; 10 µM -24.6% | OVCAR-5 ovarian; 10 µM -15.4% | OVCAR-4 ovarian; 10 µM -33.7% | IGROV1 ovarian; 10 µM -73.4% | HS 578T breast; 10 µM -42.7% | NCI/ADR-RES ovarian; 10 µM -10.4% | T-47D breast; 10 µM -34.2% | BT-549 breast; 10 µM -91.4% | MDA-MB-435 melanoma; 10 µM -99.1% | SW-620 colon; 10 µM -99.3%

CSc1ccc2c(c1)C(N1CCN(C)CC1)Cc1ccccc1S2 (centres undefined)
inactive: SN12C renal; 10 µM 35.6% | UO-31 renal; 10 µM 15.5% | TK-10 renal; 10 µM 43.1% | ACHN renal; 10 µM 12% | CAKI-1 renal; 10 µM 19.5% | A498 renal; 10 µM 16.4% | CCRF-CEM leukemia; 10 µM 31.7% | RPMI-8226 leukemia; 10 µM 24.3% | OVCAR-8 ovarian; 10 µM 67.9% | OVCAR-5 ovarian; 10 µM 41.7% | OVCAR-4 ovarian; 10 µM 36.1% | IGROV1 ovarian; 10 µM 20.8% | HS 578T breast; 10 µM 39.8% | NCI/ADR-RES ovarian; 10 µM 49.2% | T-47D breast; 10 µM 43.3% | BT-549 breast; 10 µM 63.1% | SW-620 colon; 10 µM 54.4%
active: MOLT-4 leukemia; 10 µM -23.3% | SR leukemia; 10 µM -32.8% | MDA-MB-435 melanoma; 10 µM 7.17%

CN(C)CCC(=O)c1c[nH]c2ccccc12
inactive: SN12C renal; 10 µM 104% | UO-31 renal; 10 µM 77.3% | TK-10 renal; 10 µM 103% | ACHN renal; 10 µM 105% | CAKI-1 renal; 10 µM 94.4% | A498 renal; 10 µM 126% | CCRF-CEM leukemia; 10 µM 96.2% | MOLT-4 leukemia; 10 µM 93.6% | SR leukemia; 10 µM 91.5% | RPMI-8226 leukemia; 10 µM 98.1% | OVCAR-8 ovarian; 10 µM 112% | OVCAR-5 ovarian; 10 µM 109% | OVCAR-4 ovarian; 10 µM 111% | IGROV1 ovarian; 10 µM 106% | HS 578T breast; 10 µM 106% | NCI/ADR-RES ovarian; 10 µM 110% | T-47D breast; 10 µM 84.1% | BT-549 breast; 10 µM 121% | MDA-MB-435 melanoma; 10 µM 107% | SW-620 colon; 10 µM 111%

Cc1cnc(/C=N\NC(N)=S)c2cccc(N)c12
inactive: TK-10 renal; 10 µM 19.6% | ACHN renal; 10 µM 10.2% | A498 renal; 10 µM 12.4% | OVCAR-8 ovarian; 10 µM 17.7% | OVCAR-5 ovarian; 10 µM 34.9% | OVCAR-4 ovarian; 10 µM 31.9% | HS 578T breast; 10 µM 69.1% | NCI/ADR-RES ovarian; 10 µM 10.9% | MDA-MB-435 melanoma; 10 µM 27.8% | SW-620 colon; 10 µM 35%
active: SN12C renal; 10 µM -12.9% | UO-31 renal; 10 µM 1.67% | CAKI-1 renal; 10 µM 2.66% | CCRF-CEM leukemia; 10 µM -28.1% | MOLT-4 leukemia; 10 µM -13.8% | SR leukemia; 10 µM -16.3% | RPMI-8226 leukemia; 10 µM -9.76% | T-47D breast; 10 µM 9.76%

Cc1ccc2nc(N/N=C/c3ccc(C)s3)cc(C)c2c1
active: TK-10 renal; 100 µM -96.6% and -100%

S=c1[nH]nc(Cc2ccccc2)c(=S)[nH]1
inactive: SN12C renal; 10 µM 113% | UO-31 renal; 10 µM 76.3% | TK-10 renal; 10 µM 99.7% | ACHN renal; 10 µM 107% | CAKI-1 renal; 10 µM 97.6% | A498 renal; 10 µM 68.9% | CCRF-CEM leukemia; 10 µM 104% | MOLT-4 leukemia; 10 µM 106% | SR leukemia; 10 µM 94.7% | RPMI-8226 leukemia; 10 µM 97.2% | OVCAR-8 ovarian; 10 µM 104% | OVCAR-5 ovarian; 10 µM 107% | OVCAR-4 ovarian; 10 µM 98% | IGROV1 ovarian; 10 µM 102% | HS 578T breast; 10 µM 101% | NCI/ADR-RES ovarian; 10 µM 100% | T-47D breast; 10 µM 90.4% | BT-549 breast; 10 µM 109% | MDA-MB-435 melanoma; 10 µM 106% | SW-620 colon; 10 µM 109%
